Calls of active or inactive are those of the source. How the calls were made is not given here.
These compounds were tested against L-lactate dehydrogenase (Plasmodium falciparum (isolate CDC / Honduras)) (UniProt Q27743) (assay: PfLDH activity inhibition – cell lysate, 3D7 strain, counter-screen for P. falciparum growth inhibition project (AID 2304;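 further: 0% = vehicle and 100% = reference inhibitor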)). Settings: P. falciparum 3D7 crude extract, LDH APAD/NBT absorbance; at 2 µM; hits give high values.
Sequence of L-lactate dehydrogenase (Plasmodium falciparum (isolate CDC / Honduras)) (Q27743 whole entry, looked up): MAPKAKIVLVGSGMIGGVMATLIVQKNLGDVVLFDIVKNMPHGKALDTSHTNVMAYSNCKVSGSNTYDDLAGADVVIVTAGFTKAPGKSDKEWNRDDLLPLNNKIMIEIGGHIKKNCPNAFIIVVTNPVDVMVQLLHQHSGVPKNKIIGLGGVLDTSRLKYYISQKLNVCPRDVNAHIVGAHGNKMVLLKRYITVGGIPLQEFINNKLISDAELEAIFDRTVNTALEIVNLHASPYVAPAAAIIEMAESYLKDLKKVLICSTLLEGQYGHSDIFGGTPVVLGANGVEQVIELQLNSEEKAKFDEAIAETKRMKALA

Structure (SMILES)	inhibition
COc1ccc(OCCn2cc(C(=O)c3ccco3)c3ccccc32)cc1	-1% (inactive)
COc1ccc(CN2CCC(NCc3cccc(C(F)(F)F)c3)CC2)cc1	0% (inactive)
C=CCN1C(=O)CN(S(=O)(=O)c2ccc(-n3nc(C)cc3C)cc2)C1=S	1% (inactive)
CN(C)CCCOc1cc(NC(=O)Nc2ccc(-c3ccncc3)c3ccccc23)ccc1I	1% (inactive)
CCOC(=O)c1ccc(N2CCN(c3cc(C)ccc3C)CC2)c(NC(=O)Nc2ccc(Cl)c(Cl)c2)c1	-2% (inactive)
O=S(=O)(c1ccccc1Cl)N1CCCCC(c2ccc(C(F)(F)F)cc2)=N1	4% (inactive)
COc1ccc(CC2(c3ccc(F)cc3)N=C(N)N(CCCc3cccnc3)C2=O)cc1 (configuration not stated)	0% (inactive)
O=C(NC1CCCCC1)N(CCCn1ccnc1)Cc1csc(-c2ccc(CNCc3ccccc3)cc2)n1	0% (inactive)
CCC(CC)NCc1c(O)ccc2c(CNC(CC)CC)c(O)ccc12	0% (inactive)
O=S(=O)(Nc1cccc(CCN2CCCCC2CCN2CCCC2)c1)c1cccc2ccccc12 (configuration not stated)	3% (inactive)
CC(C)[C@H](NC(=O)c1c(CN2CCC(N3CCCCC3)CC2)c(-c2ccccc2)nc2cc(O)ccc12)c1ccccc1	4% (inactive)
COc1cc(NC(=O)c2sc(-c3ccc(Cl)cc3)cc2Cl)ccc1OCCN1CCCC1	4% (inactive)
COc1cc2nc(N3CCC(CNC(=O)c4cccc5cccnc45)CC3)nc(N)c2cc1OC	-2% (inactive)
CNc1ccc(CNCc2ccc(-c3ccc(-c4nc5ccc(C(F)(F)F)cc5[nH]4)s3)cc2)cc1	-2% (inactive)
COc1ccc(CN(C)CCCc2ccc(NC(=O)c3cccc4c(=O)c5cccc(F)c5[nH]c34)cc2)cc1OC	0% (inactive)
CCCC(C)Nc1nc(C)cc(N[C@@H](Cc2ccccc2)C(=O)NCc2cccc(F)c2)n1 (some centres not stated)	-2% (inactive)
COC(=O)c1cccc(CNCc2cccc(-c3ccc(-c4nc5c(C)cccc5[nH]4)s3)c2)c1	1% (inactive)
COc1cc(NCCCCCNc2cc(Cl)nc3ccccc23)nc2ccccc12	-3% (inactive)
CCN1CCN(c2ccc(NC(=O)c3cc4c(C)nn(-c5ccccc5)c4s3)cc2C)CC1	5% (inactive)

Structure (SMILES)	inhibition
CC(C#N)Cc1ccc(-c2cnc(N)c3cc(-c4ccnc(N)n4)ccc23)cc1 (configuration not stated)	0% (inactive)
COc1ccc(C(=O)[C@H]2C[C@@H]2CN(C)CCC(O)c2ccc(Cl)c(Cl)c2)cc1 (some centres not stated)	-8% (inactive)
Cc1ccc(OCC2CCN(c3ncc(C(=O)NC4CC4)cc3Cl)CC2)cc1	0% (inactive)
O=C(Nc1cccc(-c2cccc(-c3nc4ccccc4[nH]3)c2)c1)Nc1ccc2c(c1)OCO2	-4% (inactive)
CCN1CCN(Cc2c(O)ccc3c(=O)c(Oc4cc(C)cc(C)c4)c(C(F)(F)F)oc23)CC1	3% (inactive)
c1ccc(C2=NN=C(c3ccccn3)[C@H]3[C@H]4C[C@@H]([C@@H]23)[C@@H]2[C@H]4[C@H]3C[C@@H]2c2ccccc23)nc1	-3% (inactive)
CN(c1ccc(C(=O)N[C@@H](CCC(=O)O)C(=O)O)cc1)S(=O)(=O)c1ccc2nc(N)[nH]c(=O)c2c1	2% (inactive)
C=CCc1cc(Cc2cnc(N)nc2N)c2ccc(C)nc2c1OC	-4% (inactive)
COc1c(Br)cc(Br)cc1-c1ccc(CN2C3CCCC2CCC3)[nH]1	3% (inactive)
Cc1cc(N[C@@H](Cc2ccccc2)C(=O)NCc2cccc(F)c2)nc(NCCOc2ccccc2)n1	-3% (inactive)
Cn1c(N)c(N=O)c(=O)[nH]c1=O	0% (inactive)
O=C(Nc1cc(F)cc(-c2cccnc2)c1)c1ccc2c(=O)n(Cc3ccccc3)cnc2c1	2% (inactive)
Cn1ccc(C(=O)Nc2ccc3c(c2)CN(Cc2ccc(N4CCCC4)o2)CCC3)n1	4% (inactive)
COc1cc(OC)cc(-c2nn(-c3ccc([N+](=O)[O-])cc3C#N)c(=S)n2Cc2ccco2)c1	-6% (inactive)
CCCCCN1CCCN(Cc2cccc(NC(=O)c3ccc(-c4ccccc4)cc3)c2)CC1	6% (inactive)
C[C@@H]1CCC[C@H](C)N1C[C@@H](O)CNS(=O)(=O)c1cccc(C(F)(F)F)c1	-4% (inactive)
O=C1c2ccc([N+](=O)[O-])cc2C(=O)N1c1ccc2[nH]ncc2c1	-1% (inactive)
NC(=NC1CC1)c1ccc2nc(CCCCCc3nc4ccc(C(N)=NC5CC5)cc4[nH]3)[nH]c2c1	2% (inactive)
